PubChem BioAssay AID1159580 (chemical genetic matrix, 2015)
About 2,000 (36%) of roughly 5,500 compounds were called active. Not shown: some 18% with an inconclusive outcome. Rule as the data show it: active = normalized growth mostly below about 0.91 (no sharp cut-off); inconclusive = no clear call, values can overlap the other calls; inactive = mostly above about 0.92. This is one part of the list.

Assay: chemical genetic growth profiling, strain panel (AID 1159580);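 also: tested at 20 µM; growth read once vehicle control cultures reached saturation at 30 °C; 1 = growth at the plate median or of vehicle wells; lower values mean less growth of the strain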
Details: S. cerevisiae deletion strains, growth OD

Measured: normalized growth

FC(F)(F)COCC(F)(F)F
inactive: locus YAL021C, strain ccr4, hits give low values 1.02 | locus YAL026C, strain drs2, hits give low values 1.04 | locus YAL030W, strain snc1, hits give low values 0.993 | locus YBL061C, strain skt5, hits give low values 1.03 | locus YBR009C, strain hhf1, hits give low values 0.998 | locus YBR023C, strain chs3, hits give low values 1.03 | locus YBR171W, strain sec66, hits give low values 1.01 | locus YBR231C, strain swc5, hits give low values 1.02 | locus YBR279W, strain paf1, hits give low values 1.02 | locus YCL011C, strain gbp2, hits give low values 1.02 | locus YCL016C, strain dcc1, hits give low values 1.03 | locus YCL069W, strain vba3, hits give low values 1.03 | locus YCR088W, strain abp1, hits give low values 1.01 | locus YDL005C, strain med2, hits give low values 1.01 | locus YDL040C, strain nat1, hits give low values 1.02 | locus YDR001C, strain nth1, hits give low values 1.01 | locus YDR069C, strain doa4, hits give low values 1.02 | locus YDR137W, strain rgp1, hits give low values 1.03 | locus YDR159W, strain sac3, hits give low values 0.963 | locus YDR195W, strain ref2 0.996 | locus YDR297W, strain sur2, hits give low values 1.01 | locus YDR334W, strain swr1, hits give low values 1.01 | locus YDR335W, strain msn5, hits give low values 1.03 | locus YDR392W, strain spt3, hits give low values 0.971 | locus YEL003W, strain gim4, hits give low values 0.992 | locus YEL037C, strain rad23, hits give low values 1.01 | locus YEL061C, strain CIN8 (second series), hits give low values 1 | locus YER015W, strain faa2, hits give low values 1.02 | locus YER016W, strain bim1, hits give low values 1.03 | locus YER111C, strain swi4, hits give low values 1.01 | locus YER155C, strain BEM2 (second series), hits give low values 0.986 | locus YFR010W, strain ubp6, hits give low values 0.999 | locus YGL167C, strain pmr1, hits give low values 1.02 | locus YGL173C, strain kem1, hits give low values 1 | locus YGL227W, strain vid30, hits give low values 1.02 | locus YGL240W, strain doc1, hits give low values 0.996 | locus YGL253W, strain hxk2, hits give low values 1.03 | locus YHR013C, strain ard1, hits give low values 1.02 | locus YHR027C, strain rpn1, hits give low values 1.02 | locus YHR030C, strain SLT2, hits give low values 0.998 | locus YHR079C, strain IRE1, hits give low values 0.96 | locus YHR142W, strain chs7, hits give low values 1.03 | locus YJL092W, strain hpr5, hits give low values 1.02 | locus YJL095W, strain BCK1 (second series), hits give low values 1.03 | locus YJL095W, strain BCK1, hits give low values 1 | locus YJL115W, strain asf1, hits give low values 1.02 | locus YJL129C, strain trk1, hits give low values 1.04 | locus YJL154C, strain vps35, hits give low values 1.04 | locus YJL164C, strain tpk1, hits give low values 1.02 | locus YJL166W, strain qcr8, hits give low values 0.986 | locus YJL187C, strain SWE1, hits give low values 1.02 | locus YJR066W, strain TOR1, hits give low values 0.938 | locus YKL160W, strain elf1, hits give low values 1.01 | locus YKR026C, strain gcn3, hits give low values 1.01 | locus YKR091W, strain srl3, hits give low values 1.01 | locus YLL001W, strain dnm1, hits give low values 0.988 | locus YLL026W, hits give low values 1 | locus YLL041C, strain sdh2, hits give low values 1.02 | locus YLR027C, strain aat2, hits give low values 1.02 | locus YLR113W, strain HOG1, hits give low values 0.999 | locus YLR221C, strain rsa3, hits give low values 0.996 | locus YLR258W, strain gsy2, hits give low values 1.04 | locus YLR262C, strain YPT6 (second series), hits give low values 0.992 | locus YLR320W, strain mms22, hits give low values 0.968 | locus YLR342W, strain FKS1, hits give low values 1.03 | locus YLR357W, strain rsc2, hits give low values 1.01 | locus YLR370C, strain arc18, hits give low values 1.03 | locus YLR384C, strain iki3, hits give low values 1.02 | locus YML120C, strain ndi1, hits give low values 1 | locus YMR058W, strain fet3, hits give low values 1.04 | locus YMR125W, strain sto1, hits give low values 1.04 | locus YMR129W, hits give low values 1 | locus YMR205C, strain PFK2, hits give low values 1 | locus YMR231W, strain pep5, hits give low values 1.01 | locus YNL071W, strain lat1, hits give low values 1.03 | locus YNL183C, strain NPR1, hits give low values 0.948 | locus YNL209W, strain ssb2, hits give low values 1.03 | locus YNL248C, strain rpa49, hits give low values 1.04 | locus YNL322C, strain KRE1 (second series), hits give low values 1.02 | locus YNR049C, strain mso1, hits give low values 1.01 | locus YOR001W, strain rrp6, hits give low values 0.986 | locus YOR070C, strain gyp1, hits give low values 1.01 | locus YOR080W, strain dia2, hits give low values 1.01 | locus YOR083W, strain WHI5, hits give low values 0.981 | locus YOR106W, strain vam3, hits give low values 1.04 | locus YOR231W, strain MKK1, hits give low values 0.993 | locus YOR265W, strain rbl2, hits give low values 1.01 | locus YOR270C, strain vph1, hits give low values 1.07 | locus YOR290C, strain snf2, hits give low values 1.03 | locus YPL051W, strain arl3, hits give low values 1.03 | locus YPL078C, strain atp4, hits give low values 1.03 | locus YPL106C, strain sse1, hits give low values 0.983 | locus YPL240C, strain hsp82, hits give low values 1 | locus YPL256C, strain CLN2, hits give low values 0.948
